From PubChem BioAssay (NCATS)
Records with an inconclusive call do not appear. Values without a mark were called inactive. The source made the active and inactive calls. Calls follow the shape of the dose curve; as a rule, active = well fitted cell-killing curve with a large enough effect; inconclusive = small, poorly fitted or top-dose-only effect, or effect the other way; inactive = no such curve, though single readings can be large or run the other way.

Test: Viability qHTS for spleen associated tyrosine kinase inhibitor (SYKi) naive MV4-11 cells (AID 1963823); also: nearly all actives have a fitted effect of over 40% in size
Details: MV4-11 AML viability, CellTiter-Glo luminescence, 72 h; series mostly up to 45 µM; viability (% of control): at the top concentration
In short: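 Luminescence from CellTiter-Glo, developed 10 min at room temperature, gave viability of MV4-11 cells never exposed to SYK inhibitor. Cells (500/well) had been incubated with compounds for 72 hr under standard culture conditions.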
Potency is read from the fitted curve at half-maximal effect.

Q: Which Potency does the source give for `CC(=O)O[C@H]1CC2C(COC(=O)CC(C)C)=CO[C@@H](OC(=O)CC(C)C)C2[C@]12CO2` (stereo partly drawn) here?
A: 1.42 µM (active)

Q: For `COc1ccc(S(=O)(=O)Nc2nc(-c3cccc([N+](=O)[O-])c3)cs2)cc1OC`, which “viability (% of control)” value is on record?
A: 71.5%

Q: Which Potency does the source give for `CC1(C(=O)O)CCCC2(C)C3CCC4CC3(CCC12)CC4=O` (stereo not drawn) here?
A: 13 µM (active)

Q: Which “viability (% of control)” value does the source give for `COc1cc(CO)cc(OC)c1O[C@@H]1O[C@H](CO)[C@@H](O)[C@H](O)[C@H]1O` here?
A: 80.7%

Q: Which “viability (% of control)” value does the source give for `O=C(O)CC(=O)OC[C@H]1O[C@@H](Oc2ccc3c(c2)OC[C@H]2c4cc5c(cc4O[C@@H]32)OCO5)[C@H](O)[C@@H](O)[C@@H]1O` here?
A: 88.1% [at 17.3 µM]

Q: Which “viability (% of control)” value does the source give for `COc1cc(/C=C/C(=O)O[C@@H]2O[C@H](CO)[C@@H](O)[C@H](O)[C@H]2O)ccc1O` here?
A: 76.2%

Q: Which “viability (% of control)” value does the source give for `CC(=O)OC1C(O)/C(C)=C\C2C(OC(=O)c3ccccc3)C(C)CC2(OC(C)=O)C(OC(C)=O)C(C)/C=C/C(C)(C)C1OC(C)=O` (stereo not drawn) here?
A: 53.3% [at 17.3 µM]

Q: For `CC(C)=CCC/C(C)=C/CO[C@@H]1O[C@H](CO)[C@@H](O)[C@H](O)[C@H]1O`, which “viability (% of control)” value is on record?
A: 85.2%

Q: For `Cc1cc2nc(NCCCO)n(CC(=O)c3cc(C(C)(C)C)c(O)c(C(C)(C)C)c3)c2cc1C`, which Potency is on record?
A: 8.2 µM (active)

Q: For `C=Cc1cc(O)cc2nc(-c3ccc(O)c(F)c3)oc12`, which Potency is on record?
A: 23.5 µM (active)

Q: For `COc1ccccc1CC(C(=O)O)N(C)C(=O)c1ccccc1` (stereo not drawn), which “viability (% of control)” value is on record?
A: 73.7%

Q: Which Potency does the source give for `C=C1C(=O)OC2CC3(C)C(O)C(=O)C=C(C)C3CC12` (stereo not drawn) here?
A: 23.1 µM (active)

Q: For `CC1=C2C(=O)C=C(CO)C2[C@H]2OC(=O)[C@H](C)[C@@H]2[C@@H](OC(=O)Cc2ccc(O)cc2)C1` (stereo partly drawn), which “viability (% of control)” value is on record?
A: 74.2% [at 17.3 µM]
